Hits are enriched below; roughly 1.8% of the tested compounds scored in any of these assays.
INS-1E GSIS act: GLuc luminescence reporter in INS-1E cells, primary screen for activators of glucose-dependent secretion of insulin | INS-1E GLuc reporter insulin secretion, 2-3 h | activation, % at 16.6 µM | 370,000 compounds, 0.61% hits | AID 743287, 2014;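 active = lowest replicate activation of at least 40%, so every replicate reaches that level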;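 note: 0% = median of neutral control wells and 100% = median of IBMX positive control wells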
F508del corr: F508del CFTR correction, initial screen, CFBE line, single point; CFBE cells, YFP halide quenching; stimulated with forskolin plus potentiator P3; % fluorescence drop versus neutral controls; activity (quench increase), % at 7.58 µM; 350,000 compounds, 0.36% hits;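 active = mean added fluorescence quench of at least 8% versus neutral control, with both replicates also reaching 8%; inconclusive = only one of the mean or replicate conditions met; inactive = mean below 8% and not both replicates reaching 8%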;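 note: cells transiently co-express mutant CFTR-F508del with the halide-sensitive YFP; corrector assay measuring rescue of mutant channel to the surface after 24 h compound exposure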
EWS-Fli inh: EWS/Fli-driven NR0B1 reporter inhibitors, primary screen, A673 cells, NR0B1 luciferase, luminescence, MLPCN library. viability-normalised. inhibition, % at 12.6 µM. 350,000 compounds, 0.67% hits. AID 651661, 2012;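 active = mean inhibition of at least 50% after viability correction, with every replicate also passing that limit; inconclusive = mean reaches 50% but only one of two replicates passes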;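 note: firefly luciferase signal divided by Alamar Blue viability fluorescence both relative to DMSO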
RAD54 branch: inhibitors of human RAD54 branch migration, primary screen, biochemical, fluorescence, single point; RAD54 Holliday junction branch migration, FAM/BHQ fluorescence; inhibition, % at 10.4 µM; 360,000 compounds, 0.14% hits; AID 602329, 2012;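 active = mean normalized replicate activity at least 40 and at least half of replicates scoring 40 or more; inconclusive = only one of the two criteria met; inactive = mean below 40 and under half of replicates reaching 40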;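 note: 0% = median of neutral control wells and 100% = median of positive control wells; inhibitors cause a drop in the FAM fluorescence signal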
Target sequence (Q92698 whole entry, looked up): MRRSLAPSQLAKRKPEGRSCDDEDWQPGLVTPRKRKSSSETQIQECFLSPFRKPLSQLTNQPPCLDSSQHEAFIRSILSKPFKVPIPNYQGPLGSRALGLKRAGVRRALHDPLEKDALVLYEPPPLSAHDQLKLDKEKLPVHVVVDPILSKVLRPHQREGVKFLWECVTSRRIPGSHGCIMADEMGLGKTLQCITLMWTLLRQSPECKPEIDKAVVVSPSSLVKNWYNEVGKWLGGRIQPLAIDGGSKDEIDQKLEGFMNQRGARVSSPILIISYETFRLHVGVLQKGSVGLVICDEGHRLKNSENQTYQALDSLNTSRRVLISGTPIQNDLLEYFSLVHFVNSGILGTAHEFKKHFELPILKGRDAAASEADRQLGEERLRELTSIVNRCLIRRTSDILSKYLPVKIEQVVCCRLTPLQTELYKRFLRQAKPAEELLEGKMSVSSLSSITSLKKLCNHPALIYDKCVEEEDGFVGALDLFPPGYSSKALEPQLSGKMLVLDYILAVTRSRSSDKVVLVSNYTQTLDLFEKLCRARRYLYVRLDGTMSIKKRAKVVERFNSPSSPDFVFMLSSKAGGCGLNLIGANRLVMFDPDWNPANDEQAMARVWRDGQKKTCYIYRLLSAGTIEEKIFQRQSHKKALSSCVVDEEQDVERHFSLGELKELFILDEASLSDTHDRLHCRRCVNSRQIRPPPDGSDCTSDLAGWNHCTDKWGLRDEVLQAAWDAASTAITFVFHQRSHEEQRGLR
LGR2 inh: inhibitors of bursicon-induced LGR2 CRE-luciferase signal, primary screen, cell-based, HEK293, CRE-luciferase reporter, bursicon stimulation; Drosophila bursicon receptor LGR2 (rickets); bursicon-stimulated, 4 h; inhibition, % at 9.99 µM; 380,000 compounds, 0.35% hits;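 active = drop in luminescence signal, shown as inhibition above about 50% in the replicate tests, limit read from the data, passing the limit was not always enough; inconclusive = probably only some replicates passing the limit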;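 note: agonist challenge used bursicon conditioned medium at about half maximal strength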
RAD52 inh: RAD52 DNA annealing inhibitors, primary screen, biochemical, FRET, single point, set 2; inhibition, % at 18.7 µM; DNA repair protein RAD52 homolog (Homo sapiens), P43351; recombinant RAD52 DNA annealing, FRET fluorescence; AID 651710, 2012; 360,000 compounds, 0.46% hits;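 active = every replicate showing at least 50% inhibition; inconclusive = mean inhibition at least 50% but not in every replicate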
* marks the source's active call; other numbers are inactive results; ? = inconclusive; nt = no result given; ! = repeats disagree.

SMILES	INS-1E GSIS act	F508del corr	EWS-Fli inh	RAD54 branch	LGR2 inh	RAD52 inh
O=C(NCCOc1ccccc1)c1ccccc1Cl	13.6	1.8	-31.9	-9.7	-15.6	-6.5
COc1ccccc1OCC(O)CN1C(=O)NC(C)(C)C1=O (centres undefined)	-4.9	9.4*	-8.6	2.5	25.1	3.2
N#C/C(C(=O)N1CCCCC1)=C1/N=C(NC(=O)c2ccc(F)cc2)c2ccccc21	0.4	-1.1	nt	0.2	19.8	-5.6
CCNC(=S)Nc1cccc(S(=O)(=O)Nc2ccccc2OC)c1	-8.7	0.3	-10.6	nt	14.7	-7.7
CC(C)(C)c1ccc(C(=O)NCC(=O)OCC(=O)Nc2ccccc2[N+](=O)[O-])cc1	-16.0	nt	nt	nt	4.0	nt
O=C(Cc1ccccn1)NCC[C@@H]1CC[C@@H](NC(=O)Nc2ccc(C(F)(F)F)cc2)[C@H](CO)O1	-3.0	-0.1	-10.6	-6.9	9.1	-23.0
CCOC(=O)c1nnn(-c2nonc2N)c1CNc1ccc(C)c(Br)c1	nt	nt	nt	-3.4	nt	nt
CCN1CCN(C(=S)Nc2sc(C)c(-c3ccccc3)c2C(=O)OC)CC1	7.7	4.4	nt	-5.3	4.3	2.1
Cc1noc(C)c1NC(=O)Nc1cccc2c1O[C@@H](CN(C)Cc1ccc(Oc3ccccc3)cc1)[C@@H](C)CN([C@H](C)CO)C2=O	-23.3	-1.4	17.1	0.8	23.9	0.2
COc1cc(/C=C2\SC(=S)N(NS(=O)(=O)c3ccccc3)C2=O)cc(OC)c1OC	-12.2	-1.4	5.8	-2.7	2.5	-13.9
Cc1ccc(S(=O)(=O)N2C[C@H]3C(=O)C[C@@H]4C(=O)N(c5ccccc5)C(=O)[C@@H]4[C@@H]3C[C@@H]2c2ccccc2)cc1	-7.8	3.8	-7.0	13.4	5.2	-9.6
Cc1ccc(C(=O)NCC(=O)OCC(=O)NC(C)c2ccccc2)s1 (centres undefined)	-11.2	14.7*	-8.3	nt	26.6	3.7
O=C(NCCCN1CCOCC1)c1ccc(/C=C2\Oc3ccccc3N(Cc3ccccc3F)C2=O)cc1	9.5	0.5	nt	2.6	3.1	-10.7
O=C(/C=C/c1ccc([N+](=O)[O-])cc1)NCc1ccccn1	0.5	nt	nt	-4.3	3.3	nt
COc1ccc(/C(C)=N/Nc2ccc(C(=O)O)cc2)cc1OC	62.7*	nt	nt	1.7	-54.8	nt
COc1ccc(OC)c(C(=O)c2ccc(C(=O)c3cc(OC)ccc3OC)cc2)c1	17.5	-0.5	23.3	3.0	7.5	7.8
Cc1ccccc1CN1C(=O)c2ccccc2C1c1nnnn1-c1ccc2c(c1)OCCO2 (centres undefined)	-3.8	4.8	60.7*	nt	-22.3	-11.8
Cc1cc2nc(-c3ccc[nH]c3=O)[nH]c2cc1C	-8.7	-1.4	62.1*	16.0	77.5*	-5.7
CC(=NNC(=O)c1ccncc1)c1ccc2ccccc2c1O	-14.6	24.7*	-7.2	nt	2.8	-99.5
COc1cccc(OCCCN2CCC(C(O)(c3ccccc3)c3ccccc3)CC2)c1	9.5	3.9	10.8	nt	12.6	4.1
Cc1noc(C)c1S(=O)(=O)Nc1ccc2c(c1)C(=O)N([C@H](C)CO)C[C@H](C)[C@@H](CN(C)S(=O)(=O)c1ccc(F)cc1)OCCCC[C@@H](C)O2	-7.2	0.8	-8.9	-2.3	-18.3	76.4*
Cc1cccc(N2CCN(Cc3cn(C)nc3-c3ccccc3F)CC2)n1	4.2	9.1*	58.8*	nt	16.3	-14.4
CCCN(CC(=O)Nc1ccccc1C)C(=O)CCNC(=O)c1ccccc1Cl	6.9	0.4	5.1	nt	6.7	-4.8
CC(=O)c1ccc(Nc2nc(-c3sc(C)nc3C)cs2)cc1	-6.1	4.3	65.7*	-4.4	97.2*	-117.3
CC1(C)Cc2c(c(-c3ccco3)nc3sc4c(NCCCO)ncnc4c23)CO1	35.3	6.6	2.5	4.6	-13.1	-21.4

Screening data: PubChem BioAssay, Broad Institute
